The record followed here is PubChem BioAssay AID1347417 (National Center for Advancing Translational Sciences (NCATS), 2020).

Out of some 120,000 compounds screened, about 5,300 (4.4%) were called active. Inconclusive results (about 22%) are left out. Calls follow the shape of the dose curve; as a rule, active = well fitted inhibition curve with a large enough effect; inconclusive = small, poorly fitted or top-dose-only effect; inactive = no such curve, though single readings can be large or run the other way. Shown is part of a subset that was picked to be rich in actives. Where a call stands in place of a potency, no number is given.
Potency is read from the fitted curve at half-maximal effect.

The nature of the test: qHTS Primary assay for Inhibitors of Plasmodium falciparum Dd2 growth in vitro. Also: nearly all actives have a fitted effect of over 65% in size. The conditions noted are these: P. falciparum Dd2 growth, SYBR Green, 72 h; series mostly up to 28.9 µM. In short, it runs like this:
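Infected erythrocytes (Dd2, 0.3% parasitemia, 2.5% hematocrit final) are added to compound in RPMI-1640/Albumax II medium, grown 72 h at 37C in low oxygen, then lysed with saponin/Triton-X containing SYBR Green and read by fluorescence.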
(qHTS replaces the single test concentration by a dilution series.)
Consider `COc1ccc(-c2cc(-c3ccc(F)cc3)nc3c2COc2ccccc2-3)cc1`, for which the Potency result was “inactive”.

Turning to `COCC(=O)NC[C@H]1CCN(Cc2cn(C)c3ccccc23)C[C@H]1N(C)C`, the Potency entry was “inactive”.

On to `Cc1nn(-c2ccccc2)c(C)c1[C@@H]1C=C[C@@H](NC(=O)c2ccc3c(c2)OCO3)C1`, for which the Potency entry was “inactive”.

In the case of `CCS(=O)(=O)N1CCC2(CC1)CC(N1CCN(C(C)C)CC1)CCO2` (stereo unspecified), the Potency result is “inactive”.

Turning to `CCOC(=O)c1ccc(NC(=O)CCS(=O)(=O)c2ccc3c(c2)oc(=O)n3C)cc1`, the Potency result is “inactive”.

As to `O=C(NC[C@H]1C[C@@H]2CCN1C[C@@H]2CN1CCN(c2ncccn2)CC1)c1ccc(C(F)(F)F)cc1`, the Potency entry was “inactive”.

Regarding `CCNC(=O)N1C[C@@H]2OCC(=O)N(CCOC)[C@@H]2C1`, the Potency entry was “inactive”.

`Cc1ccc(-c2nc(N3CCOCC3)cc3c2CN(Cc2cnn(C)c2)C3=O)cn1`: the Potency result was “inactive”.

Take `N#Cc1ccccc1NC(=O)c1cc2n(n1)CC(c1ccc(Br)cc1)OC2` (stereo unspecified): the Potency result is “inactive”.

`Cc1ccc(Nc2nnc(-c3ccc(C)c(S(=O)(=O)N4CCCCC4)c3)c3ccccc23)cc1`: the Potency result was “inactive”.

In the case of `COc1ccc(-c2cc([C@H]3CN4CC[C@H]3C[C@@H]4CNC(=O)C3CC3)n(C)n2)cc1OC`, the Potency result is “inactive”.

As to `O=[S+]1([O-])NCC2(CCCN(Cc3ccncc3)C2)Oc2ncccc21` (stereo unspecified), the Potency entry is “inactive”.

Turning to `Cc1ccc(-c2cc(N3CCCN(C(=O)COc4ccccc4)CC3)n[nH]2)cc1C`, the Potency result is “inactive”.

On to `CCNC(=O)N[C@H]1C[C@@H](Cc2cc(CC(C)C)on2)C1(C)C`, for which the Potency entry was “inactive”.

Consider `CC(C)c1nc2c(c(-c3ccc(O)cc3)n1)CN(C(=O)Nc1ccccc1)CC2`, for which the Potency entry is “inactive”.

In the case of `COc1cccc(NC(=O)Cn2c(=O)cc(C)c3c(C)nn(-c4cccc(F)c4)c32)c1`, the Potency entry is “inactive”.

For `COc1ccc(-c2cc(CC3(N(Cc4ccc(CO)o4)Cc4ccc(CO)o4)COC3)no2)cc1`, the Potency result was “inactive”.

For `CCOC(=O)C1CCN(C(=O)c2cccc3c2CCN3C(=O)Nc2ccccc2)CC1`, the Potency is 11.2 µM (active).

As for `O=C(c1cccc(Cl)c1)N1CCN(c2cc(-c3cccs3)[nH]n2)CC1`, the Potency result was “inactive”.

For `COc1cccc(CC(=O)N2CCN(c3cc(-c4cccs4)[nH]n3)CC2)c1`, the Potency result is “inactive”.

Regarding `COc1ccccc1CNC(=O)CN1CCCC(CO)(CC2CC2)C1` (stereo unspecified), the Potency result was “inactive”.

As for `Cn1c(=O)c(=O)n(C)c2cc(NC(=O)c3ccccc3Br)ccc21`, the Potency result is “inactive”.

Consider `O=C(CC1COCCN1)NCCc1nc(-c2ccccn2)no1` (stereo unspecified), for which the Potency result was “inactive”.

With `Cc1ccc(-c2nnc(Nc3cccc(Br)c3)c3ccccc23)cc1S(=O)(=O)NCC1CCCO1` (stereo unspecified), the Potency was 11.2 µM (active).

Regarding `CCOc1ccccc1NC(=O)N1c2ccccc2CC1c1nc(C(C)C)no1` (stereo unspecified), the activity, negative = inhibition is -4.28% [at 5.79 µM] (inactive).

In the case of `Cc1ccccc1CNC(=O)c1ccc2c(c1)N(C)C1CCCCN1C2=O` (stereo unspecified), the Potency was 4.47 µM (active).

`Cc1cccc(N2CCN(C(=O)c3cc4n(n3)CC(c3ccc(Cl)cc3)OC4)CC2)c1` (stereo unspecified): the Potency result was “inactive”.

`COCCN1CCCCCC(O)c2cc(C(=O)Nc3cccc(OC)c3)ccc21` (stereo unspecified): the Potency entry is “inactive”.

For `COc1ccc(-c2cc(-c3ccccc3)nc3c2COc2ccc(Cl)cc2-3)cc1`, the Potency entry was “inactive”.

With `COc1ccccc1-c1cc([C@H]2CN3CC[C@H]2C[C@@H]3CNC(=O)c2ccco2)nc(C)n1`, the Potency is 10 µM (active).

With `COc1cccc(-c2nc(CS(=O)(=O)CC(=O)N3CCN(c4cc(C)ccc4C)CC3)c(C)o2)c1`, the Potency entry was “inactive”.

As for `CC(C)CN=C1S[C@H]2[C@H]([C@@H](O)[C@H](O)C[C@@H]2C(N)=O)N1Cc1ccc(F)cc1`, the Potency result was “inactive”.

With `O=C(NCCCN1CCOCC1)C1CCN(C(=O)N2CC3CC(C2)[C@H]2CCCC(=O)N2C3)CC1` (stereo partly specified), the Potency result was “inactive”.

As to `O=C(c1ccc(Cl)cc1)N1CCn2c(nn(-c3ccncc3)c2=O)C1`, the Potency entry is “inactive”.

Regarding `COc1cc2c(cc1OCc1ccncc1)NC(=O)C21CCN(c2ncccn2)CC1`, the Potency entry was “inactive”.

As for `CCc1ccc(Sc2cc(C(=O)NCCCOC(C)C)c3ccccc3n2)cc1`, the Potency entry was “inactive”.

In the case of `O=C(Nc1ccccc1Cl)N1CCc2nc3cc[nH]n3c(=O)c2C1`, the activity, negative = inhibition was -0.962% [at 5.79 µM] (inactive).

`CCN(CC)CCNC(=O)Cn1ncc2c3ccccc3n(Cc3ccccc3C)c2c1=O`: the Potency is 10 µM (active).

Regarding `O=C1CCN(Cc2ccc3c(c2)CCO3)CCOCCN1`, the Potency entry was “inactive”.

`COc1ccc(-c2cc(N3CCCC(NC(=O)c4ccsc4)C3)n[nH]2)cc1` (stereo unspecified): the Potency entry is “inactive”.

Turning to `O=C(NCCn1ccn2nc(-c3ccc(F)cc3)cc2c1=O)c1ccco1`, the Potency entry is “inactive”.

With `C=CCN1CC2(CCC1=O)CCN(C(=O)[C@H](N)Cc1ccccc1)CC2`, the Potency entry is “inactive”.

For `O=C(Cc1ccccc1)N1[C@H]2CC[C@@H]1c1cnc(-c3ccc(F)cc3)nc1C2`, the Potency result was “inactive”.

Take `CN(Cc1ccccc1)C[C@H]1CN2CC[C@H]1C[C@@H]2CNC(=O)Nc1ccsc1`: the Potency is 10 µM (active).

Consider `O=C(Cc1ccc(Oc2ccccc2)cc1)N1CC(COc2ccccc2)C2(C1)CN(C(=O)c1cn[nH]c1)C2` (stereo unspecified), for which the Potency result was “inactive”.

Regarding `COCCNS(=O)(=O)c1cc(-c2nn3c(C)nnc3c3ccccc23)ccc1C`, the Potency entry was “inactive”.

For the molecule `O=C(NCCC1CCN(C(=O)Nc2cccc(F)c2)CC1)c1ccco1`, the Potency entry was “inactive”.

In the case of `O=C(c1ccsc1)N1CCCn2cc(-c3ccc4c(c3)OCO4)nc21`, the Potency result is “inactive”.

Take `CCOc1ccccc1NC(=O)N1CCC(n2c(C)cnc2-c2cccnc2)CC1`: the Potency result is “inactive”.

On to `COc1ccc(S(=O)(=O)c2c(Nc3ccc(C)cc3)sc(C(=O)c3ccc(C)cc3)c2N)cc1`, for which the Potency was 10 µM (active).

As for `Cc1nn(-c2ccccc2)c(C)c1CC(=O)NC1CCCc2c1[nH]c1ccccc21` (stereo unspecified), the Potency result is “inactive”.

With `COC(=O)c1cc2occc2n1Cc1nc(-c2ccccc2C)oc1C`, the Potency entry is “inactive”.

For `CCOC(=O)C1CCN(C(=O)CSc2c3c(nc4ccc(Cl)cc24)CCCC3)CC1`, the Potency was 14.1 µM (active).

For the molecule `O=C(Nc1ccccc1)N1CCc2nc(-c3ccccc3)nc(-c3ccc(Cl)cc3)c2C1`, the Potency is 10 µM (active).

On to `O=C1[C@@H]2C[C@@H](O)CN2C2(CN(Cc3ccc(OC(F)(F)F)cc3)C2)C(=O)N1Cc1ccccc1Cl`, for which the Potency entry is “inactive”.

In the case of `COc1cccc(N2C(=O)NC(=NC3CCCCC3)C23CCN(CC2CC2)CC3)c1`, the Potency result was “inactive”.

For `Fc1ccc(-c2nc(Nc3cccc(Cl)c3)nc3c2COc2ccccc2-3)cc1`, the Potency was 11.2 µM (active).

For the molecule `C=CCNC(=O)N1CC[C@H]2CC(=O)N(c3ccccc3)CC[C@H]2C1`, the activity, negative = inhibition is -10.2% [at 44.1 µM] (inactive).

Consider `Cc1cn2nc(C(=O)N3CCC(NC(=O)c4ccc(C#N)cc4)CC3)cc2c(=O)[nH]1`, for which the Potency result was “inactive”.

As for `O=C(CC1=C2CCCCC2NC1=O)Nc1ccccc1F` (stereo unspecified), the Potency result is “inactive”.

For `O=C(Cn1nc(-c2ccccc2)n(CCc2ccccc2)c1=O)NC1CC1`, the Potency result is “inactive”.

For the molecule `COc1ccc(N2CCN(C(=O)c3ccc4c(Cl)c5c(nc4c3)CCCC5)CC2)cc1`, the Potency entry was “inactive”.

`CCN1CCN(C(=O)C23CCCC=C2N(C2CCCC2)C(=O)CC3)CC1` (stereo unspecified): the Potency result is “inactive”.

Turning to `Cc1ccc(NC(=O)N2CCc3[nH]c4ccc(F)cc4c3C2)cc1C`, the Potency entry was “inactive”.

Regarding `COc1ccc(S(=O)(=O)c2c(Nc3cccc(Cl)c3)sc(C(=O)c3ccccc3)c2N)cc1`, the Potency was 8.91 µM (active).

As for `COc1ccc(-c2ccc3ncn(Cc4ccccc4)c(=O)c3n2)cc1OC`, the Potency result is “inactive”.

Consider `COc1ccc(NC(=O)C2CCCN(S(=O)(=O)c3cccc4nonc34)C2)cc1Cl` (stereo unspecified), for which the Potency result was “inactive”.

Take `Cc1ccc(C(=O)N2CCC(CCC(=O)N3CCc4ccccc4C3)CC2)cc1`: the Potency result was “inactive”.

In the case of `Cc1nn(-c2cccc(Br)c2)c(C)c1[C@@H]1C=C[C@@H](NC(=O)CC2(CC(=O)O)CCCC2)C1`, the Potency entry was “inactive”.

`COc1cccc(C(=O)N2CCC(N3C[C@H](O)C[C@H]3C(=O)N3CCC(N4CCCCC4)CC3)CC2)c1`: the Potency entry is “inactive”.

With `Cc1nn(-c2ccc(C(C)C)cc2)c(C)c1[C@@H]1C=C[C@@H](NC(=O)CC2(CC(=O)O)CCCC2)C1`, the Potency entry is “inactive”.

For the molecule `COc1ccc(C2Sc3ccccc3NC3=C2C(=O)c2ccccc23)c(OC)c1OC` (stereo unspecified), the Potency is 0.316 µM (active).

As for `CCCn1c2ccccc2c2cnn(CC(=O)N(C)c3ccccc3CC)c(=O)c21`, the Potency entry was “inactive”.

`CC(C)(O)CCc1ccc(C(=O)N2CCOc3ccc(Cl)cc3C2)cc1`: the Potency result is “inactive”.

On to `COc1ccc(NC(=O)O[C@@H]2CO[C@H]3[C@@H]2OC[C@@H]3NC(=O)C2CCCCC2)cc1`, for which the Potency entry was “inactive”.

With `CCCn1c2ccccc2c2cnn(CC(=O)N(CC)c3cc(C)ccc3C)c(=O)c21`, the Potency result is “inactive”.

Regarding `COc1ccc(CN2C(=O)CO[C@H]3CN(C(=O)C4CC4)C[C@H]32)cc1`, the Potency entry was “inactive”.

Consider `CN1c2cc(C(=O)N3CCC(C(N)=O)CC3)ccc2C(=O)N2CCCCC21` (stereo unspecified), for which the Potency result is “inactive”.

In the case of `COC(=O)c1c(NC(=O)c2ccccc2)c2cc(NC(C)C)cnc2n1CC1CCCO1` (stereo unspecified), the Potency entry is “inactive”.

Regarding `COCCc1noc(-c2ccc(NC(C)c3ncccc3C)nc2)n1` (stereo unspecified), the Potency result is “inactive”.

For `COc1ccc(Nc2ncc3c(n2)CCN(C(=O)OC(C)(C)C)C3)cc1`, the Potency is 5.62 µM (active).

Regarding `CCCCC(CC)CNC(=O)C1CCN(S(=O)(=O)c2cccc3nsnc23)CC1` (stereo unspecified), the Potency entry was “inactive”.

Consider `Cc1nn(Cc2ccccc2)c(C)c1[C@@H]1C=C[C@@H](NC(=O)NC(C)C)C1`, for which the Potency result is “inactive”.

Turning to `O=C(NCCN1CCCCC1)C1Cn2cccc2C(=O)N1Cc1ccccc1` (stereo unspecified), the Potency result was “inactive”.

On to `O=C(NC(C(=O)N1CCCCC1)C1CCN(C(=O)c2ccc(Cl)cc2)CC1)c1ccccc1` (stereo unspecified), for which the Potency was 5.01 µM (active).

With `CC1=NOC2(CCN(Cc3c[nH]c4ccccc34)CC2)C1`, the Potency entry is “inactive”.

In the case of `COc1ccccc1-c1cc([C@H]2CN3CC[C@H]2C[C@@H]3CNCc2cccc(C#N)c2)n(C)n1`, the Potency entry is “inactive”.

As to `Cc1ccc(N2CCN(C(=O)c3ccc4c(c3)N(C)C3CCCCCN3C4=O)CC2)cc1` (stereo unspecified), the Potency entry is “inactive”.

Consider `CN1c2cc(C(=O)NCc3ccccc3Br)ccc2C(=O)N2CCCCC21` (stereo unspecified), for which the Potency is 7.08 µM (active).

`CCN(Cc1ccccc1)C(=O)CCS(=O)(=O)c1ccc2c(c1)oc(=O)n2C`: the Potency entry is “inactive”.

On to `c1ccc2c(c1)CCN2C1CN(Cc2cccc3ccccc23)C1`, for which the Potency entry is “inactive”.

`Cc1nn(CCC#N)c(C)c1[C@@H]1C=C[C@@H](NS(=O)(=O)c2ccccc2)C1`: the Potency entry was “inactive”.

In the case of `COc1ccc(-c2cc([C@H]3CN4CC[C@H]3C[C@@H]4CNS(=O)(=O)Cc3ccccc3)n(C)n2)cc1OC`, the Potency is 11.2 µM (active).

Take `CCNS(=O)(=O)c1cc(-c2nnc(Nc3cccc(C(F)(F)F)c3)c3ccccc23)ccc1C`: the Potency result is “inactive”.

On to `CC(C)=CCC1(CO)CCCN(Cc2ccccc2OCCO)C1` (stereo unspecified), for which the Potency is 12.6 µM (active).

On to `COc1ccc(CN2CCC3(COc4ccccc4C(=O)N3)C2)cc1` (stereo unspecified), for which the Potency result was “inactive”.
